The record followed here is the supplement of paper PMC10646978.

Structures are written as SMILES. ± gives the standard deviation.

Common to all, as to settings: modulator concentration 10 µM
Assay [1] relates to RAW-Dual (murine macrophage reporter line). As to the kind of experiment: NF-kB reporter (SEAP) activity fold change vs agonist alone; higher = enhanced NF-kB activity. Summed up:
(§1)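 RAW-Dual murine macrophage reporter cells were seeded at 50 000 per well in 384-well plates and pre-incubated 1 hour at 37 °C with compound pin-transferred to 10 μM final. After 1 hour, a PRR agonist was added and cells incubated overnight. Supernatant NF-κB (SEAP, QUANTI-Blue, 620 nm absorbance) and IRF (Lucia luciferase, QUANTI-Luc, luminescence) signals were divided by the mean agonist-only control on the same plate to give fold change. Two replicate plates were averaged, with errors by propagation.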

For assay [2] the test system is unchanged. Nature of the assay: IRF reporter (Lucia luciferase) activity fold change vs agonist alone; higher = enhanced IRF activity. In outline: as §1
The test system is the same in assay [3]. As to the kind of experiment: viability score (confluency relative to resting cells, overnight) (fraction); higher = more viable, active = viable (0.7 or more). Summed up:
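RAW-Dual macrophages in 384-well plates were exposed overnight to compound at 10 μM final. Confluency was imaged with IncuCyte, and two confluency masks were generated with IncuCyte software over all imaged wells. The viability score is confluency expressed relative to resting cells. Compounds were called viable if both masks exceeded 70% of resting cells.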

Setting [4] is: agonist: CpG ODN 1826 0.5 ug/mL.

With `O=C(NC1CCN(c2ccc(C(F)(F)F)cn2)C1)c1nc2ccccc2s1` (stereo unspecified), the NF-kB reporter in assay [1] (setting [4]) was 1.09 ± 0.056; in assay [1] (agonist: LPS 0.1 ug/mL) it was 1.05 ± 0.088; in assay [1] (agonist: MPLA […]) it was 0.909 ± 0.081. Further, the IRF reporter came out at 0.953 ± 0.049 in assay [2] (agonist: 3'3'-cGAMP 10 ug/mL), 1.27 ± 0.076 in assay [2] (agonist: LPS 0.1 ug/mL) and 1.11 ± 0.28 in assay [2] (agonist: MPLA […]). The viability score in assay [3] is 0.983 (active).

For the compound `O=C(CCCN1CC=C(n2c(=O)[nH]c3ccccc32)CC1)c1ccc(F)cc1`, the values for the NF-kB reporter in assay [1] (setting [4]), in assay [1] (agonist: LPS 0.1 ug/mL) and in assay [1] (agonist: MPLA […]) were 0.788 ± 0.06, 0.828 ± 0.078 and 0.71 ± 0.069, respectively. Moreover, the values for the IRF reporter in assay [2] (agonist: 3'3'-cGAMP 10 ug/mL), in assay [2] (agonist: LPS 0.1 ug/mL) and in assay [2] (agonist: MPLA […]) were 0.975 ± 0.052, 0.932 ± 0.15 and 1.21 ± 0.2, respectively. Besides, in assay [3], the viability score was 0.276 (inactive).

`Cl.O=C(O)/C=C/c1ccc(Cn2ccnc2)cc1`: the NF-kB reporter in assay [1] (setting [4]) came to 1.43 ± 0.19; in assay [1] (agonist: LPS 0.1 ug/mL), 1.32 ± 0.25; in assay [1] (agonist: MPLA […]), 0.979 ± 0.069. Besides, the IRF reporter in assay [2] (agonist: 3'3'-cGAMP 10 ug/mL) turned out to be 0.909 ± 0.028; in assay [2] (agonist: LPS 0.1 ug/mL), 1.34 ± 0.23; in assay [2] (agonist: MPLA […]), 0.87 ± 0.096. Further, the viability score in assay [3] is 0.988 (active).

Turning to `CC(C)(C)c1ccc(C(=O)Nc2nc3ccc([N+](=O)[O-])cc3s2)cc1`, the NF-kB reporter in assay [1] (setting [4]) came to 1.06 ± 0.085; in assay [1] (agonist: LPS 0.1 ug/mL) it was 1.05 ± 0.072; in assay [1] (agonist: MPLA […]), 1 ± 0.035. In addition, the IRF reporter in assay [2] (agonist: 3'3'-cGAMP 10 ug/mL) was determined as 1.04 ± 0.23; in assay [2] (agonist: LPS 0.1 ug/mL), 0.986 ± 0.074; in assay [2] (agonist: MPLA […]) it was 1.1 ± 0.11. The viability score in assay [3] is 1 (active).

Consider `CCOC(=O)C1=C(C)NC(C)=C(C(=O)OCC)C1c1ccc(Cl)cc1`, for which the NF-kB reporter in assay [1] (setting [4]) turned out to be 0.3 ± 0.023; in assay [1] (agonist: LPS 0.1 ug/mL), 0.27 ± 0.019; in assay [1] (agonist: MPLA […]), 0.748 ± 0.026. For the same compound, the IRF reporter was determined as 0.743 ± 0.061 in assay [2] (agonist: 3'3'-cGAMP 10 ug/mL), 0.636 ± 0.084 in assay [2] (agonist: LPS 0.1 ug/mL) and 1.67 ± 0.2 in assay [2] (agonist: MPLA […]). Moreover, the viability score in assay [3] is 0.187 (inactive).

Turning to `CCCCc1nc2cc(/C=C/C(=O)NO)ccc2n1CCN(CC)CC`, the NF-kB reporter in assay [1] (setting [4]) amounted to 1.6 ± 0.08; in assay [1] (agonist: LPS 0.1 ug/mL), 1.77 ± 0.14; in assay [1] (agonist: MPLA […]), 2.71 ± 0.12. Also, the IRF reporter in assay [2] (agonist: 3'3'-cGAMP 10 ug/mL) was determined as 0.0513 ± 0.0098; in assay [2] (agonist: LPS 0.1 ug/mL), 0.266 ± 0.019; in assay [2] (agonist: MPLA […]), 0.424 ± 0.05. Besides, the viability score in assay [3] was 0.0718 (inactive).

As for `Cl.O=C1c2cccc3c2C(CCC3)CN1C1CN2CCC1CC2` (stereo unspecified), the values for the NF-kB reporter in assay [1] (setting [4]), in assay [1] (agonist: LPS 0.1 ug/mL) and in assay [1] (agonist: MPLA […]) were 0.77 ± 0.21, 0.704 ± 0.044 and 0.825 ± 0.058, respectively. Moreover, the IRF reporter in assay [2] (agonist: 3'3'-cGAMP 10 ug/mL) stood at 0.557 ± 0.035; in assay [2] (agonist: LPS 0.1 ug/mL) it was 0.718 ± 0.086; in assay [2] (agonist: MPLA […]), 0.924 ± 0.14. The viability score in assay [3] is 0.987 (active).

Consider `CCOCCOC(=O)C1=C(C)NC2=C(C(=O)CCC2)C1c1coc2ccc(C)cc2c1=O` (stereo unspecified), for which the figures for the NF-kB reporter in assay [1] (setting [4]), in assay [1] (agonist: LPS 0.1 ug/mL) and in assay [1] (agonist: MPLA […]) were 0.973 ± 0.083, 0.961 ± 0.12 and 0.993 ± 0.12, respectively. For the same compound, the IRF reporter was 1.01 ± 0.029 in assay [2] (agonist: 3'3'-cGAMP 10 ug/mL), 1.41 ± 0.14 in assay [2] (agonist: LPS 0.1 ug/mL) and 1.18 ± 0.11 in assay [2] (agonist: MPLA […]). In assay [3], the viability score was 1.01 (active).

Consider `CCN1C(=O)CC(NCCc2ccc(S(N)(=O)=O)cc2)C1=O` (stereo unspecified), for which the values for the NF-kB reporter in assay [1] (setting [4]), in assay [1] (agonist: LPS 0.1 ug/mL) and in assay [1] (agonist: MPLA […]) were 0.979 ± 0.056, 1.03 ± 0.074 and 0.905 ± 0.065, respectively. Moreover, the figures for the IRF reporter in assay [2] (agonist: 3'3'-cGAMP 10 ug/mL), in assay [2] (agonist: LPS 0.1 ug/mL) and in assay [2] (agonist: MPLA […]) were 0.961 ± 0.035, 1.46 ± 0.19 and 1.22 ± 0.16, respectively. Moreover, the viability score in assay [3] is 0.997 (active).

Consider `Brc1ccc(Cn2c(CN3CCCC3)nc3ccccc32)cc1`, for which the NF-kB reporter in assay [1] (setting [4]) was determined as 0.679 ± 0.17; in assay [1] (agonist: LPS 0.1 ug/mL), 1.05 ± 0.092; in assay [1] (agonist: MPLA […]) it was 1.07 ± 0.08. For the same compound, the IRF reporter in assay [2] (agonist: 3'3'-cGAMP 10 ug/mL) is 0.775 ± 0.029; in assay [2] (agonist: LPS 0.1 ug/mL) it was 1.12 ± 0.18; in assay [2] (agonist: MPLA […]), 1.16 ± 0.22. In assay [3], the viability score is 0.957 (active).

For `COc1ccc(C(=O)Oc2ccc(-c3ccc(C)cc3)cc2)cc1OC`, the NF-kB reporter in assay [1] (setting [4]) is 0.744 ± 0.058; in assay [1] (agonist: LPS 0.1 ug/mL), 0.892 ± 0.042; in assay [1] (agonist: MPLA […]), 1 ± 0.09. The IRF reporter was determined as 0.957 ± 0.069 in assay [2] (agonist: 3'3'-cGAMP 10 ug/mL), 1.22 ± 0.09 in assay [2] (agonist: LPS 0.1 ug/mL) and 1.27 ± 0.15 in assay [2] (agonist: MPLA […]). For the same compound, the viability score in assay [3] is 0.996 (active).

Consider `O=C(Nc1ccc(S(=O)(=O)N2CCOCC2)cc1)c1ccc(Br)s1`, for which the figures for the NF-kB reporter in assay [1] (setting [4]), in assay [1] (agonist: LPS 0.1 ug/mL) and in assay [1] (agonist: MPLA […]) were 1.14 ± 0.13, 1.02 ± 0.092 and 1.01 ± 0.029, respectively. Moreover, the IRF reporter in assay [2] (agonist: 3'3'-cGAMP 10 ug/mL) was 0.521 ± 0.021; in assay [2] (agonist: LPS 0.1 ug/mL), 1.05 ± 0.065; in assay [2] (agonist: MPLA […]), 1.12 ± 0.12. For the same compound, the viability score in assay [3] is 0.995 (active).

In the case of `C=CCNC1=C2C[C@@H](C)C[C@H](OC)[C@H](O)[C@@H](C)/C=C(\C)[C@H](OC(N)=O)[C@@H](OC)/C=C\C=C(/C)C(=O)NC(=CC1=O)C2=O`, the NF-kB reporter in assay [1] (setting [4]) amounted to 0.174 ± 0.0095; in assay [1] (agonist: LPS 0.1 ug/mL), 0.215 ± 0.021; in assay [1] (agonist: MPLA […]) it was 0.413 ± 0.042. The IRF reporter in assay [2] (agonist: 3'3'-cGAMP 10 ug/mL) amounted to 1.63 ± 0.15; in assay [2] (agonist: LPS 0.1 ug/mL), 3.81 ± 0.34; in assay [2] (agonist: MPLA […]), 3.4 ± 0.71. Besides, the viability score in assay [3] was 0.493 (inactive).
